From PubChem BioAssay (EPA / NIEHS) come the findings set out here.

Assay [1] is described as follows: ATG_CRE_CIS: Attagene CIS-FACTORIAL HepG2 Assay for human cAMP Responsive Element (CRE) binding protein 3 (AID 2282926). The note with it: HepG2 CRE cis-reporter, Attagene multiplexed mRNA; actives raise or lower the signal. A digest of the protocol: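 Endogenous transcription factor activity read via CRE-regulated reporter transcripts in transfected HepG2 cells. After 24 h exposure, RNA was reverse-transcribed, amplified, fluorescently labelled and sized by capillary electrophoresis; gain or loss fitted against DMSO.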

The nature of assay [2]: ATG_CMV_CIS: Attagene CIS-FACTORIAL HepG2 Assay for human CMV (Internal Marker) (AID 2282928).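 Also: endpoint acts as a background internal control marker rather than a target.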 The note with it: HepG2 CMV promoter reporter, transcription factor profiling; actives raise or lower the signal. A digest of the protocol:
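Readout: fluorescent reporter cDNA fragments separated by capillary electrophoresis after RT-PCR and HpaI cut. Cells: HepG2 carrying transfected cis-promoter reporter constructs, dosed 24 h. Endpoint serves as background internal-marker control, fit bidirectionally versus DMSO.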

The nature of assay [3]: ATG_DR4_LXR_CIS: Attagene CIS-FACTORIAL HepG2 Assay for human Liver X Receptor (LXR), DR4 submotif (AID 2282929). The note with it: HepG2 Attagene DR4 cis-reporter, mRNA transcription; actives raise or lower the signal. A digest of the protocol:
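HepG2, transient MRTU transfection, cis-element (DR4) promoter; 24 h compound exposure; total RNA → oligo(dT) RT → PCR → 6-FAM primer extension → HpaI cut → CE. Gain/loss vs DMSO, bidirectional fit.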

Assay [4] concerns the target Aryl hydrocarbon receptor (Homo sapiens) (UniProt P35869). As to the kind of experiment: ATG_Ahr_CIS: Attagene CIS-FACTORIAL HepG2 Assay for human Aryl Hydrocarbon Receptor (Ahr) (AID 2282930). The note with it: HepG2 AhR cis-factorial reporter transcription; actives raise or lower the signal. In outline:
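HepG2 cells transiently transfected with cis-element-driven multiplexed reporter units; endogenous AhR activity read as reporter mRNA 24 h after dosing, via RT-PCR, 6-FAM labelling, HpaI digestion and capillary electrophoresis. Bidirectional fit relative to DMSO.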

The nature of assay [5]: ATG_AP_1_CIS: Attagene CIS-FACTORIAL HepG2 Assay for human Activator Protein 1 (AP-1) (AID 2282931). The note with it: HepG2 Attagene cis-factorial AP-1 reporter mRNA; actives raise or lower the signal. A digest of the protocol:
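Transient MRTU transfection of HepG2 → 24 h chemical treatment → RNA isolation, RT-PCR, 6-FAM labelling, HpaI digest → capillary electrophoresis. Fit: bidirectional, DMSO negative control.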

A short description of assay [6]: ATG_AP_2_CIS: Attagene CIS-FACTORIAL HepG2 Assay for human Activator Protein 2 (AP-2) (AID 2282932). The note with it: HepG2 AP-2 cis-reporter, Attagene transcription factor profiling; actives raise or lower the signal. A digest of the protocol: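 Read-out: fluorescent reporter mRNA via RT-PCR and capillary electrophoresis, 24 h post-dose in transiently transfected HepG2. Endogenous factors drive cis-promoter reporters; gain or loss of signal fitted bidirectionally against DMSO.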

Assay [7] can be described thus: ATG_BRE_CIS: Attagene CIS-FACTORIAL HepG2 Assay for human Bone Morphogenetic Protein (BMP) Response Element (BRE) (AID 2282933). The note with it: HepG2 BMP response element reporter, Attagene transcription factor profiling; actives raise or lower the signal. A digest of the protocol:
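A HepG2 multiplex reporter system measured inducible reporter mRNA 24 h post-dosing. Detection: RT-PCR, 6-FAM primer extension, HpaI digestion, capillary electrophoresis. Activity fitted bidirectionally relative to DMSO.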

For assay [8], the target named is Retinoic acid receptor alpha (Homo sapiens) (UniProt P10276). Description: ATG_DR5_RAR_CIS: Attagene CIS-FACTORIAL HepG2 Assay for human Retinoic Acid Receptor Alpha (RARE), DR5 submotif (AID 2282934). The note with it: HepG2 Attagene cis-factorial RARE DR5 reporter, mRNA; actives raise or lower the signal. In outline: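 HepG2 cells transiently transfected with multiplexed reporter units; DR5 cis-element drives reporter through endogenous transcription factors. After 24 h dosing, reporter mRNA quantified by RT-PCR, fluorescent labeling, HpaI digestion and capillary electrophoresis; bidirectional fitting versus DMSO.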
Sequence of Retinoic acid receptor alpha (Homo sapiens) (P10276 whole entry, looked up): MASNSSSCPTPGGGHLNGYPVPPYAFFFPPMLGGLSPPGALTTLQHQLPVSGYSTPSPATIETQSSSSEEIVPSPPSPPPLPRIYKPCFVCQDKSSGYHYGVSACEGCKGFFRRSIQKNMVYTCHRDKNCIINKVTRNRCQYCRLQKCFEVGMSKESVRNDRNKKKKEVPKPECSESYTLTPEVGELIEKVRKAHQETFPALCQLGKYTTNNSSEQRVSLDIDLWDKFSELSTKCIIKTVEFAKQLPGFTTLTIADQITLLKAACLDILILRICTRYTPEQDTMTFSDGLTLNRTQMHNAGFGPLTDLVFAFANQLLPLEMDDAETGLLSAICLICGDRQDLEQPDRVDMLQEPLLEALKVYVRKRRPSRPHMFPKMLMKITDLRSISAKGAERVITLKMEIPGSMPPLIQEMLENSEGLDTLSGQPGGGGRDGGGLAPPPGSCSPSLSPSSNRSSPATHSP

Assay [9] in a line: ATG_E_Box_CIS: Attagene CIS-FACTORIAL HepG2 Assay for human Enhancer Box (E-box) (AID 2282936). The note with it: HepG2 E-box cis-reporter transcription, actives raise or lower the signal. A digest of the protocol: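 Transiently transfected HepG2, endogenous TF-driven reporters, 24 h dosing. Readout: RT-PCR plus capillary electrophoresis of fluorescent reporter fragments. Gain or loss of signal fitted bidirectionally against DMSO baseline.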

Assay [10] in a line: ATG_M_61_CIS: Attagene CIS-FACTORIAL HepG2 Assay for M61 Transcription Factor (Internal Marker) (AID 2282937). The note with it: HepG2 Attagene CIS-FACTORIAL M61 internal marker reporter; actives raise or lower the signal. In outline:
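Human liver HepG2, transient MRTU transfection (cis promoter elements), 24 h compound. Total RNA → oligo(dT) RT → PCR → FAM label → HpaI → CE. Internal background marker; bidirectional fitting, DMSO = baseline.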

The nature of assay [11]: ATG_EGR_CIS: Attagene CIS-FACTORIAL HepG2 Assay for human Early Growth Response 1 (EGR1) (AID 2282938). The note with it: HepG2 Attagene CIS-FACTORIAL EGR reporter mRNA; actives raise or lower the signal. In outline: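 Transient transfection of human HepG2 with multiple cis-regulated reporter units, chemical exposure 24 h, total RNA isolated. Reverse transcription, PCR, fluorescent labelling and capillary electrophoresis quantify reporter transcripts; activity fitted bidirectionally against DMSO.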

A short description of assay [12]: ATG_M_19_CIS: Attagene CIS-FACTORIAL HepG2 Assay for M19 Transcription Factor (Internal Marker) (AID 2282939). The note with it: HepG2 Attagene CIS-FACTORIAL M19 internal marker reporter; actives raise or lower the signal. In outline: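 Chemical-treated HepG2 (24 h) with MRTU constructs; reporter transcripts detected by fluorescent RT-PCR fragment analysis on capillary electrophoresis. Internal background marker, DMSO as baseline.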

A short description of assay [13]: ATG_ERE_CIS: Attagene CIS-FACTORIAL HepG2 Assay for Estrogen Response Element (ERE) (AID 2282940). The note with it: HepG2 ERE cis-reporter, Attagene RNA transcript; actives raise or lower the signal. In outline: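 Human liver cells (HepG2) bearing transiently transfected, promoter-regulated reporter units were exposed 24 h. Reporter mRNA induction was detected by capillary electrophoresis of labelled RT-PCR products and fitted bidirectionally to DMSO.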

Assay [14] can be described thus: ATG_Ets_CIS: Attagene CIS-FACTORIAL HepG2 Assay for human Erythroblast Transformation Specific (ETS) (AID 2282941). The note with it: HepG2 ETS cis-reporter transcription, actives raise or lower the signal. In outline: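 RT-PCR/capillary electrophoresis fluorescence read-out of reporter mRNA; HepG2 transient multi-reporter transfection; 24 h compound exposure; gain or loss of signal fitted bidirectionally relative to DMSO.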

Assay [15] has as its target Hepatocyte nuclear factor 3-beta (Homo sapiens) (UniProt Q9Y261). As to the kind of experiment: ATG_FoxA2_CIS: Attagene CIS-FACTORIAL HepG2 Assay for human Forkhead box A2 (FOXA2) (AID 2282942). The note with it: HepG2 cis-reporter transcription factor activity, 24 h; actives raise or lower the signal. In outline: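 Transient MRTU transfection of HepG2 liver cells; 24 h treatment; total RNA → oligo(dT) RT → PCR → FAM primer extension → HpaI cut → CE. Bidirectional fit vs DMSO.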

Assay [16] can be described thus: ATG_FoxO_CIS: Attagene CIS-FACTORIAL HepG2 Assay for human Forkhead box O (FoxO) (AID 2282943). The note with it: HepG2 Attagene cis-reporter, FoxO element, mRNA; actives raise or lower the signal. In outline: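 HepG2 cells transiently transfected with cis-element-driven reporter units report endogenous FoxO activity. After 24 h chemical exposure, reporter mRNA quantified by RT-PCR, fluorescent labeling, HpaI digestion and capillary electrophoresis; bidirectional fit versus DMSO.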

Assay [17] is described as follows: ATG_GATA_CIS: Attagene CIS-FACTORIAL HepG2 Assay for human GATA Binding Protein (AID 2282944). The note with it: HepG2 GATA cis-element reporter, Attagene multiplex mRNA; actives raise or lower the signal. A digest of the protocol: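 Transfected cis-reporter HepG2 cells were treated with chemicals for 24 hours. Total RNA was then converted to cDNA, amplified with reporter-specific primers and analysed by fluorescent capillary electrophoresis, using DMSO-treated wells as baseline.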

Assay [18] is described as follows: ATG_GLI_CIS: Attagene CIS-FACTORIAL HepG2 Assay for human Zinc Finger Protein GLI1 (AID 2282945). The note with it: HepG2, Attagene cis-factorial reporter mRNA, GLI element; actives raise or lower the signal. In outline: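 Transiently transfected HepG2 cells report endogenous transcription factor activity via cis-element-driven reporter units. After 24 h compound exposure, reporter mRNA was measured by RT-PCR with capillary electrophoresis; bidirectional fitting against DMSO baseline.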

Assay [19] addresses Transcription factor E2F1 (Homo sapiens) (UniProt Q01094). Description: ATG_E2F_CIS: Attagene CIS-FACTORIAL HepG2 Assay for human E2F Transcription Factor 1 (AID 2282935). The note with it: HepG2 Attagene cis-reporter, E2F reporter RNA transcripts; actives raise or lower the signal. A digest of the protocol:
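Transient MRTU transfection of HepG2; 24 h compound exposure; RNA → oligo(dT) RT → PCR → FAM label → HpaI cut → CE fluorescence. Gain/loss of signal fit against DMSO.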

Activity calls are given as the source filed them. The calls were made as follows: active = hit-call score of the fitted dose curve at least 0.9, where 1 is the maximum; inactive = score below 0.9.

Sequence of Transcription factor E2F1 (Homo sapiens) (Q01094 whole entry, looked up): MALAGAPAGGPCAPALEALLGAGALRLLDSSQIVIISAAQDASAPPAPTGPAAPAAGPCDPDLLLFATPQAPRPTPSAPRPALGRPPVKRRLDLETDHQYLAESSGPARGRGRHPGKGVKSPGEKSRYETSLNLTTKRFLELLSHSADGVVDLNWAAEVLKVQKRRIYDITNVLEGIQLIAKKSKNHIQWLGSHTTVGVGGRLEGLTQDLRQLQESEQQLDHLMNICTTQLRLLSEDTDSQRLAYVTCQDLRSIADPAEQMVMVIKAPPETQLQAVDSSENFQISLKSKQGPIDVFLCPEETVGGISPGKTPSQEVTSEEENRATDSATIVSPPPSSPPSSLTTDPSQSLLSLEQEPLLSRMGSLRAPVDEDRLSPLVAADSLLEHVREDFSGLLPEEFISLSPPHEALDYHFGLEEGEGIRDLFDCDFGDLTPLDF
Sequence of Hepatocyte nuclear factor 3-beta (Homo sapiens) (Q9Y261 whole entry, looked up): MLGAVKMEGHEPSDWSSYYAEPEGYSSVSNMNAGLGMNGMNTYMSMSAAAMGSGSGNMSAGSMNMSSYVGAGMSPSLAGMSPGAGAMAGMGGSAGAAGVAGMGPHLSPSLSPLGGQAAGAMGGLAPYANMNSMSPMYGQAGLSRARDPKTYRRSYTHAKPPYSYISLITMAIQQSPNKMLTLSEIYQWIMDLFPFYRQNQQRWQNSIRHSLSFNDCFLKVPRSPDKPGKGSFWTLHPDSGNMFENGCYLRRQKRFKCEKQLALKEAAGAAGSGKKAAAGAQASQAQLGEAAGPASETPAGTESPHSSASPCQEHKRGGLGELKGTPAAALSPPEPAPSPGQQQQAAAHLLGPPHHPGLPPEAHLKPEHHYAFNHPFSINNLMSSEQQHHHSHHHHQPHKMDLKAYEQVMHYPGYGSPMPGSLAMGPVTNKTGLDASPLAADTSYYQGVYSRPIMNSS
Sequence of Aryl hydrocarbon receptor (Homo sapiens) (P35869 whole entry, looked up): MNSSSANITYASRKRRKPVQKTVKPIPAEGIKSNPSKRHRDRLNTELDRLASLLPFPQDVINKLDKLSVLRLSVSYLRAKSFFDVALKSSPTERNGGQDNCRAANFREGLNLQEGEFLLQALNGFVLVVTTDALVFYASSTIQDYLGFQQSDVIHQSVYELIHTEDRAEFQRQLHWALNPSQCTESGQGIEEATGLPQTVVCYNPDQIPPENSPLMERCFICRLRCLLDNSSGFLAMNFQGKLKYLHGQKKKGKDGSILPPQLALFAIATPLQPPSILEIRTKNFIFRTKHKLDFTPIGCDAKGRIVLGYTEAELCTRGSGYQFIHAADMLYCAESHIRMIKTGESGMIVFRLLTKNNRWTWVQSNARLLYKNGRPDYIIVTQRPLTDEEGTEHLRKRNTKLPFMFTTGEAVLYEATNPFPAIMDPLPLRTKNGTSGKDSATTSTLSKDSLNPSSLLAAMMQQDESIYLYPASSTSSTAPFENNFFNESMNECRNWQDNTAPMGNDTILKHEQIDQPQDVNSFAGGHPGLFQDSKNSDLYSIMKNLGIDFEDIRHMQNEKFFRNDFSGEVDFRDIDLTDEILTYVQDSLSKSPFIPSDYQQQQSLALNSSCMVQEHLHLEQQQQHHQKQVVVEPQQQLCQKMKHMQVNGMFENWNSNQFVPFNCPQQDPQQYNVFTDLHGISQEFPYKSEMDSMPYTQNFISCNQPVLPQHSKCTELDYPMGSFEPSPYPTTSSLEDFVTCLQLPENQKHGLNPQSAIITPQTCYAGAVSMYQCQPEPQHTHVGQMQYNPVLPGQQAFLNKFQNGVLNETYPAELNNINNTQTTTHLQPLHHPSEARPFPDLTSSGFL

For `FC(F)(F)COC(OCC(F)(F)F)OCC(F)(F)F`, the molecule was classed as inactive in assay [1], in assay [2], in [3], in assay [4], in [5] and in [6]. The molecule was classed as inactive in [7], in assay [8], in assay [9], in [10], in [11] and in assay [12]. In addition, the result in [13], in [14], in assay [15], in assay [16], in [17] and in [18] was inactive.

For the molecule `FC(F)=C(F)C(F)(F)C(F)(F)C(F)(F)C(F)(F)C(F)(F)C(F)(F)F`, the molecule was classed as inactive in [1], in assay [2], in assay [3], in assay [4], in assay [5] and in assay [6]. Moreover, the molecule was classed as inactive in assay [7], in [8], in assay [9], in assay [10], in [12] and in assay [13]. Further, the call in [14], in assay [15], in [16], in assay [17] and in [18] was inactive.

Turning to `O=S1(=O)CCCO1`, the outcome in assay [1], in assay [2], in assay [3], in assay [4], in assay [5] and in assay [6] was inactive. Moreover, the molecule was classed as inactive in assay [7], in assay [19], in [9], in assay [10], in assay [12] and in assay [13]. Moreover, the outcome in assay [14], in assay [15], in assay [16], in [17] and in assay [18] was inactive.

In the case of `CCCCCCCC1CCC(=O)O1` (stereo not given), the molecule was called inactive in [2], in [3], in assay [4], in assay [6], in [7] and in [8]. The call in assay [19], in assay [9], in assay [10], in assay [12], in assay [13] and in assay [14] was inactive. For the same molecule, the call in [15], in [16], in assay [17] and in assay [18] was inactive.

Consider `OCCNCCO`, for which the molecule was classed as inactive in assay [1], in assay [2], in assay [3], in assay [4], in assay [5] and in assay [6]. For the same molecule, the molecule was called inactive in assay [7], in assay [8], in assay [9], in assay [10], in [12] and in assay [13]. The result in assay [14], in assay [15], in assay [16], in assay [17] and in assay [18] was inactive.

For `CCn1nc(C)c2c1C(=O)NCC(c1ccc(O)cc1)=N2`, the molecule was called inactive in [1], in assay [2], in assay [3], in assay [4], in [5] and in assay [6]. Besides, the result in [7], in [19], in assay [9], in assay [10], in assay [12] and in assay [13] was inactive. The outcome in assay [14], in assay [15], in assay [16], in assay [17] and in assay [18] was inactive.

`c1ccc(C(O[C@@H]2CCCN(CCc3ccc4c(c3)OCO4)C2)c2ccccc2)cc1`: the result in assay [1], in [6], in assay [19], in [9], in assay [10] and in [12] was inactive. Moreover, the call in [14], in [15], in assay [16], in assay [17] and in [18] was inactive. Also, the half-maximal activity concentration (AC50) is 50.8 µM (active) in [2]; 47.4 µM (active) in assay [3]; 18.1 µM (active) in assay [4]; 52.1 µM (active) in assay [5]; 33 µM (active) in [7]; 13.8 µM (active) in assay [13].

In the case of `Cn1c(=O)c2[nH]cnc2n(C)c1=O`, the outcome in assay [1], in assay [2], in assay [3], in [4], in [5] and in [6] was inactive. The molecule was called inactive in [7], in [9], in [10], in [12], in assay [13] and in assay [14]. The molecule was classed as inactive in [15], in assay [16], in assay [17] and in assay [18].
